Compound activity (PubChem)
CHO-K1 Ca antag – counter-screen for M1 antagonists: effect in parental CHO-K1 cells | ATP-induced calcium, Fluo-8 fluorescence | inhibition, % at 3 µM | actives 0.6% (n = 360,000);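 active means inhibition above a per-plate cutoff, the plate's mean sample inhibition plus 3 SD, cut at about 24% in these data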;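 further: 0% = DMSO plus EC80 ATP and 100% = DMSO alone without ATP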
M1 PAM – potentiates human M1 receptor response to acetylcholine. P11229. CHO-K1 hM1, Fluo-8 calcium fluorescence, ACh EC20; 0% = ACh EC20, 100% = maximal ACh. activation, % at 3 µM. actives 0.088% (n = 360,000); in the data active means activation above about 19%, passing the limit was not always enough
Target sequence (P11229 whole entry, looked up): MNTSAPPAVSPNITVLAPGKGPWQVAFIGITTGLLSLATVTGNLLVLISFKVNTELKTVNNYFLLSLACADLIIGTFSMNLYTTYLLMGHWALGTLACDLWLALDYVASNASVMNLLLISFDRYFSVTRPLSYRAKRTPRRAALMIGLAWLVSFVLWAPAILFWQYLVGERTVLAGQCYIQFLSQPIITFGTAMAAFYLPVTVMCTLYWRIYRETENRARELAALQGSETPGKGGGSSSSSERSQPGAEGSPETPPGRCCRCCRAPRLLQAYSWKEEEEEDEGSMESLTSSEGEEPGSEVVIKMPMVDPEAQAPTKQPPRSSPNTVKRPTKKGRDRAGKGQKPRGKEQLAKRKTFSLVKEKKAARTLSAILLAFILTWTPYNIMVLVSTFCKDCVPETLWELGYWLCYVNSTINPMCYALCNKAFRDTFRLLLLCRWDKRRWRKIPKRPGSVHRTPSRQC
CHRM1 agonist – agonists of human M1 muscarinic receptor; P11229; CHO-K1 hM1, Fluo-8 calcium fluorescence, agonist mode; 0% DMSO, 100% acetylcholine EC100; activation, % at 3 µM; actives 0.33% (n = 360,000); AID 588814;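 active means activation above the run's mean compound activation plus 3 SD, cut at about 16% in these data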;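 further: peak over basal fluorescence ratio within a 140 s kinetic read after compound addition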
CHRM1 antagonist – human CHRM1 antagonism; P11229; CHO-K1 hM1, Fluo-8 calcium fluorescence, ACh EC80 antagonist; inhibition, % at 3 µM; actives 1.3% (n = 360,000);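 active means percent inhibition above its own plate's cutoff, namely the mean of that plate's compound wells plus 3 SD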;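 further: peak over basal fluorescence ratio during 140 s after agonist addition; 0% = ACh EC80 plus DMSO and 100% = DMSO alone without agonist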
CHO-K1 Ca PAM – nonselective activator or artifact in parental CHO-K1 calcium assay | ATP EC20, Fluo-8 calcium fluorescence; 0% at ATP EC20, 100% at ATP max | activation, % at 3 µM | actives 0.02% (n = 360,000);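 active means activation above the run cutoff, the mean activation of all test compounds plus 3 SD, cut at about 40% in these data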;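 further: peak over basal fluorescence ratio in a 140 s read after ATP addition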
M1 ag parental – M1 agonist counterscreen hit in parental CHO-K1 cells. actives 0.48% (n = 360,000). Fluo-8 calcium fluorescence; scaled to maximal ATP response, vehicle zero. activation, % at 3 µM; in the data active means activation above about 15%;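 further: untransfected CHO-K1 host cells lacking M1 receptor as counterscreen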
* hit, by the source's call; . = no result shown. Only some compounds are listed: those with a hit (about 2.3% of all), similar ones and a draw of the others.

SMILES | CHO-K1 Ca antag | M1 PAM | CHRM1 agonist | CHRM1 antagonist | CHO-K1 Ca PAM | M1 ag parental
CCOC(=O)c1sc(=S)n(-c2ccccc2)c1SC | -9 | -25 | -7 | 51* | 17 | 0
COc1ccc(OC)c(-c2c3cc(O)c(=O)cc-3oc3cc(O)c(O)cc23)c1 | 32* | -19 | 222* | 33* | -8 | 72*
Cc1ccc(Nc2nc3nonc3[nH]c2=O)cc1Cl | 30* | -16 | 1 | 13 | -13 | 0
O=C(c1ccccc1)C(Nc1ccccn1)c1ccccc1 (stereo not given) | 14 | -24 | -8 | 35* | -22 | 0
O=C(CN1CCN(c2ccccc2O)CC1)NC(=O)NCc1ccco1 | 19 | 0 | 2 | 3 | -12 | 0
CCOc1ccc(NCc2cccn2-c2nnc(N3CCC(C(=O)NCCCN4C(C)CCCC4C)CC3)s2)cc1 (stereo not given) | -10 | -22 | -6 | 78* | 22 | 1
CCc1ccc(OCC(=O)Nc2ccc(-c3cc4ccccc4oc3=O)c(OC)c2)cc1 | 26* | -7 | -2 | 20 | 1 | 8
Cc1ccccc1N1C(=O)C2ON(c3ccccc3)C(c3ccco3)C2C1=O (stereo not given) | 5 | -3 | 5 | 6 | 4 | 16*
CCOc1ccc(Cl)cc1CNCCCSc1ncccn1 | 10 | 2 | -4 | -7 | 13 | 19*
CCc1ccc(NC(=S)NC2CC3CCCC(C2)N3Cc2cccs2)cc1 (stereo not given) | 6 | -22 | 1 | 27* | -14 | 4
Cc1ccc(C(C)C)c(OCCN(C)C)c1 | -18 | -19 | -3 | 57* | 3 | 1
CCN(CC)c1ccc(C2C(C(=O)OC(C)C)C(=O)CC(C)(O)C2C(=O)OC(C)C)cc1 (stereo not given) | 7 | -9 | -1 | 30* | 5 | 3
CCOCc1nnc(NC(=O)c2ccco2)s1 | -8 | 6 | -1 | 2 | 3 | 0
COc1ccc(N(CC(=O)NC2CCCCC2)C(=O)c2ccc(C)s2)cc1OC | 5 | 25 | 2 | -20 | 6 | -1
CCCn1cc(CN2CCc3ccc(NC(=O)C4CCCO4)cc3C2)c(C)n1 (stereo not given) | 3 | 0 | -6 | 1 | 6 | 0
O=C(Nc1ccc2c(c1)OCO2)Nc1ccc(F)cc1F | 20 | 2 | 0 | 4 | -28 | 1
CCCN(Cc1cc2ccccc2[nH]c1=O)C(=O)c1cccc([N+](=O)[O-])c1 | 1 | 18 | 0 | -22 | -14 | 0
c1ccc(CC2CCCNC2)cc1 (stereo not given) | -20 | -11 | 22* | 23 | 22 | 0
C(=N\Nc1ccccn1)/c1ccc2c(c1)OCCO2 | 2 | 5 | -10 | -4 | 22 | 1
Cc1ccc(C(=O)NN2C(=O)CSC2=S)cc1 | -8 | -2 | -5 | 6 | 3 | 4
NNC(=O)c1cc(-c2ccc(N)cc2)nc2ccc(Br)cc12 | -9 | 7 | -1 | -8 | 8 | 1
O=C(NCc1ccc(Cl)cc1)C1CCN(c2nnc(N3CCCC3=O)s2)CC1 | -8 | -3 | -2 | 1 | 13 | 1
Cc1ccccc1C(=O)NNC(=O)c1ccc(Br)cc1 | 22 | 7 | 0 | 6 | -11 | 0
S=C(NCc1ccncc1)Nc1ccc(Cl)c(Cl)c1 | 7 | -6 | 6 | 12 | 4 | 12
CSCCC(NC(=O)c1ccccc1Br)C(=O)NCC1CCCCC1 (stereo not given) | -1 | 2 | -4 | -5 | 15 | 0
SMILES | CHO-K1 Ca antag | M1 PAM | CHRM1 agonist | CHRM1 antagonist | CHO-K1 Ca PAM | M1 ag parental
CC(C)Oc1cccc(C(=O)C2CCCN(C(=O)c3cncs3)C2)c1 (stereo not given) | 4 | -16 | -5 | 39* | -4 | 0
CCCN1CCN(CCCNC(=O)c2cc3c(=O)oc4ccc(C)cc4c3s2)CC1 | 2 | -6 | 21* | -1 | -17 | 0
Cc1ccc(C)c(N/C(N)=N/c2nc(C)cc(C)n2)c1 | 35* | -21 | 10 | 15 | -13 | 27*
O=C(CCc1ccccc1)NC1(Cc2ccccc2)CCN(CCc2cccs2)C1=O (stereo not given) | -14 | -1 | -6 | -4 | 17 | 4
O=c1cc(-c2ccccc2)nc(/C=C/c2ccccc2)[nH]1 | -2 | 10 | 10 | -6 | 17 | 17*
FC(F)(F)c1nnc(Nc2ccc(Cl)cc2)s1 | -2 | -8 | 3 | 6 | 0 | 11
O=C1CCCCC/C1=N/Nc1ccc(OCc2ccccc2)cc1 | 1 | 4 | -4 | -1 | -6 | 0
NC(=O)c1ccc(Oc2ncc(C(F)(F)F)cc2Cl)cc1 | -1 | 10 | -4 | -7 | 25 | 16*
CC(C)(C)OC(=O)N1CCCC(C(=O)Nc2cccc(C(=O)NCCCCc3ccccc3)c2)C1 (stereo not given) | 5 | -20 | 3 | 27* | -6 | 10
Cc1cn([C@H]2C[C@H](O)[C@@H](CCC(=O)NCc3cccs3)O2)c(=O)[nH]c1=O | 24* | -2 | -3 | -12 | -8 | 0
CN(C(=O)c1ccc(N2CCCCC2)c([N+](=O)[O-])c1)C1(C)CCS(=O)(=O)C1 (stereo not given) | 3 | 14 | 5 | -2 | 9 | 0
O=C(Nc1ccc(N2CCN(C(=O)c3ccccc3)CC2)c(Cl)c1)c1ccco1 | -5 | -5 | 1 | 7 | 14 | 5
O=C(NCCc1ccc(F)cc1)Nc1ccccc1Cl | -3 | 9 | 8 | -16 | 5 | 1
Cc1sc2ncnc(NC3CCN(Cc4ccccc4)CC3)c2c1C | 10 | -23 | -6 | 43* | 11 | 11
Cc1cc(C(=O)COC(=O)c2n[nH]c(=O)c3ccccc23)c(C)n1C | 6 | -12 | -1 | 28* | -7 | 0
COc1cc(OC)cc(C(=O)N[C@H](C(=O)NCc2ccccc2)C(C)C)c1 | 1 | 5 | -8 | -2 | -4 | 0
CCn1ccnc1CN(C)C(=O)CCc1nnc(CCCc2ccccc2)o1 | 24* | 5 | -9 | 4 | -15 | 0
CC1=CC(C)C2(CO)COC(c3cccnc3)C1C2C (stereo not given) | 28* | 11 | -1 | 1 | -11 | 1
C=CCN1C(=O)/C(=C/c2ccc(OC(C)=O)c(OCC)c2[N+](=O)[O-])SC1=S | 25* | -2 | 7 | 17 | 7 | 12
CC(Oc1ccc(Cl)cc1Cl)C(=O)NNC(=O)C(=O)N1CCCC1 (stereo not given) | -7 | -2 | -4 | 8 | -6 | 0
